Only some compounds are listed: those with a hit (about 27% of all), similar ones and a draw of the others.
CYP2C19 inhib = blocks human cytochrome P450 2C19; P33261; CYP2C19 Supersomes, luciferin-H EGE luminescence, 30 min; inhibition, % at 5 µM; 96,000 tested, 21% active; AID 778;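 active means CYP2C19 inhibition above a set limit at 5 µM in the primary screen, cut at about 50% in these data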
CYP2C19 activ = cytochrome P450 2C19 (human) activation; recombinant CYP2C19, luciferin-H EGE luminescence; hits give high values; 0 = fully inhibited enzyme, 1 = untreated enzyme; activation factor at 5 µM; 96,000 tested, under 10 active;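 active means activation factor of at least 2 at 5 µM in the primary screen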
CYP2C9 inh = inhibitors of human CYP2C9 | 96,000 tested, 20% active | CYP2C9 Supersomes, luciferin-H conversion, luminescence | inhibition, % at 5 µM | P11712;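 active means blocking of liver enzyme CYP2C9 beyond about 50% at 5 µM, limit read from the data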
Target sequence (P11712 whole entry, looked up): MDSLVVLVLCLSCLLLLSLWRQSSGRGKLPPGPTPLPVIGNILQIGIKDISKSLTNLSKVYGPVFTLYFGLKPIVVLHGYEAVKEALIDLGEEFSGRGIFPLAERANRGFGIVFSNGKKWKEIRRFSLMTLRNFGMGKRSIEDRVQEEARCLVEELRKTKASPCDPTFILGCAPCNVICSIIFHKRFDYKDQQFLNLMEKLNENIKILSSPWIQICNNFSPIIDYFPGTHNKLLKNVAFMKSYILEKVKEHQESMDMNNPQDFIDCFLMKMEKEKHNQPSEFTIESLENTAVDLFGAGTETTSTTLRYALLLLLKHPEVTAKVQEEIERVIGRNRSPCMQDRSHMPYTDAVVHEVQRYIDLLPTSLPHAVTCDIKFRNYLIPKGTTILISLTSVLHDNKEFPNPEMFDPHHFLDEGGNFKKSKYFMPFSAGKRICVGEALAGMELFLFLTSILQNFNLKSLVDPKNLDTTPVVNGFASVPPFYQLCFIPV
EphB4 ephrin blk = antagonists of human EphB4-ephrin-B2 interaction; EphB4 LBD / TNYL-RAW-Alexa532 peptide, fluorescence polarization; P54760; AID 720; inhibition, % at 7 µM; 97,000 tested, 0.15% active;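 active means inhibition above the screen-wide mean inhibition plus 3 SD, cut at about 15% in these data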
CYP2C9 activ = increases human cytochrome P450 2C9 activity. P11712. recombinant CYP2C9, luciferin-H conversion, luminescence; hits give high values; factor 1 = untreated enzyme, 0 = blocked. activation factor at 5 µM. 96,000 tested, 1.4% active. AID 1024;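 active means activation factor of 2 or more for CYP2C9 at a 5 µM dose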
Hits are given with their value; – = inactive; · = no result given.

SMILES | CYP2C19 inhib | CYP2C19 activ | CYP2C9 inh | EphB4 ephrin blk | CYP2C9 activ
CCCCC(CC)C(=O)Nc1ccccc1C#N (stereo not given) | 52.6 | – | – | – | –
Cc1nn(-c2ccccc2)c(C)c1/C=N/NC(=O)CSc1nc2ccccc2c(=O)n1-c1ccc(Br)cc1 | – | – | 51 | – | –
CCOC(=O)/C(C#N)=C/c1cc(C)n(-c2ccc(C)cc2)c1C | – | – | 55.1 | – | –
COCCn1nnnc1C(c1ccc(OC)cc1)N1CCC(C)CC1 (stereo not given) | 73 | – | – | · | –
Cc1cc2oc(=O)cc(COC(=O)c3n[nH]c4ccccc34)c2cc1C | – | – | 76 | – | –
Cc1ccc(CNC(=O)c2sc3nc4c(c(C(F)(F)F)c3c2N)CCC4)cc1 | – | – | – | – | –
CC1CCN(S(=O)(=O)c2ccc(C(=O)Nc3sccc3C(N)=O)cc2)CC1 | 51.6 | – | 58.7 | – | –
O=C(CSc1nnc(COc2cccc3cccnc23)o1)N1CCN(C(=O)c2ccco2)CC1 | · | · | · | – | ·
CCCCN1C2CCCC1CC(NC(=O)C1CCCCC1)C2 (stereo not given) | · | · | · | – | ·
CC(=O)N(C)c1ccc(NC(=O)/C=C/c2ccccc2Cl)cc1 | – | – | – | – | –
O=C1NC2(CCCCC2)N=C1c1ccc(F)cc1 | – | – | – | – | –
CN(C)c1ccnc(NCc2ccccc2)c1C#N | 66.9 | – | – | – | –
Cc1ccc(S(=O)(=O)N2CCN(CCO)CC2)cc1-c1nnc2c3ccccc3c(C)nn12 | · | · | · | – | ·
CC1CN(C(=S)NC(=O)c2cccc([N+](=O)[O-])c2)CC(C)O1 (stereo not given) | – | – | – | – | –
COc1ccc(S(=O)(=O)n2nc(OC(=O)c3ccccc3Br)cc2N)cc1 | – | – | 93 | – | –
CN(C)c1ccc(NC(=O)CCCc2ccccc2)cc1 | 100.0 | – | – | – | –
O=C(NCCc1csc(-c2ccccc2)n1)c1ccc(Br)o1 | 100.3 | – | 61.3 | – | –
Cc1cc(OCC(=O)Nc2ccncc2)cc(C)c1Br | 100 | – | 99 | – | –
COc1ccc(OCC(=O)OCC(=O)NCc2ccco2)cc1 | – | – | – | – | –
CN(c1ccccc1)C(c1ccc(F)cc1)c1nnnn1C1CCCC1 (stereo not given) | 90 | – | 82 | – | –
O=C(NCCOC(=O)C1COc2ccccc2O1)c1cccnc1 (stereo not given) | – | – | – | – | –
CC1=CC(C#N)(C#N)C(C#N)(C#N)C(c2ccccc2)N1 (stereo not given) | – | – | 90 | – | –
N#CC1(c2ccccc2)CCCN1C(=O)c1ccccc1Cl (stereo not given) | – | – | – | – | –
Cn1nnnc1SCCNCc1ccccc1F | 79.0 | – | – | – | –
CCOC(=O)N1CCC(Nc2ncnc3c2cnn3-c2ccc(C)cc2C)CC1 | – | – | 57.7 | – | –
SMILES | CYP2C19 inhib | CYP2C19 activ | CYP2C9 inh | EphB4 ephrin blk | CYP2C9 activ
CCn1c(=O)cc(SCC(=O)N2CCN(c3ccccc3F)CC2)c2ccccc21 | – | – | – | – | 2.2
COc1ccccc1N(CC(=O)Nc1ccccc1C(=O)NCC(C)C)S(C)(=O)=O | – | – | 77.1 | – | –
COc1ccc(C(C(=O)NC2CCCCC2)N(C(=O)c2cccs2)c2ccc3c(c2)OCO3)cc1 (stereo not given) | – | – | 53 | – | –
COc1ccc2sc(N3C(=O)CC(Cc4cccc(C)c4)C3=O)nc2c1 (stereo not given) | – | – | – | – | –
N#Cc1c2c(c(NCCN3CCOCC3)n3c1nc1ccccc13)CCCC2 | 53.0 | – | 86.0 | – | –
CC(C)NC(=O)Cn1cc(C#N)c2cc(Br)ccc21 | 73.2 | – | – | – | –
O=C1CN=C(Nc2cccc(C(F)(F)F)c2)N1C1CCCC1 | 71.8 | – | 81.6 | – | –
CCC(C(=O)NC1CCCC1)N(Cc1cccs1)C(=O)Cn1nnc(-c2ccc(OC)c(OC)c2)n1 (stereo not given) | · | · | · | – | ·
Cn1c(SCc2ccccc2)nnc1-c1ccncc1 | 90.8 | – | – | – | –
O=C(O)Cn1cccc1C(=O)c1ccccc1 | · | · | · | – | ·
O=C(c1cccc(F)c1)N1CCN(C2CCCCC2)CC1 | – | – | – | – | –
CCC(C)NC(=O)c1ccccc1NC(=O)CN(c1ccc(OC)cc1)S(C)(=O)=O (stereo not given) | 72 | – | 98 | – | –
C=CCc1ccccc1OCC(O)CN1CCN(c2ccccc2OC)CC1 (stereo not given) | – | – | – | – | –
COc1ccc(/C=c2/sc3n(c2=O)C(c2ccccc2OC)C2=C(N=3)c3ccccc3CC2)cc1O (stereo not given) | – | – | – | – | –
CC(/C=N/NC(=O)C(O)c1ccccc1)=C\c1ccccc1 (stereo not given) | – | – | – | – | –
CCN(CC)S(=O)(=O)c1ccc(NC2=NS(=O)(=O)c3ccccc32)cc1 | – | – | – | – | –
O=C(CSc1nnc(-c2cccs2)o1)N1CCOCC1 | – | – | – | – | –
Cc1cccc(S(=O)(=O)Nc2cccc3c2C(=O)c2ccccc2-3)c1 | – | – | 58.6 | – | –
O=C(NCCC1=CCCCC1)NC1CCCCC1 | · | · | · | – | ·
CCN1CCc2nc(SCC(=O)Nc3ccc(OC)cc3)c(C#N)cc2C1 | – | – | 73 | · | –
CCC(N1CCOC1=O)S(=O)(=O)c1ccc(C)cc1 (stereo not given) | – | – | – | – | –
O=C(COC(=O)CCOc1ccccc1)NCc1ccco1 | – | – | – | – | –
COc1ccc(CNc2nc3nc(C)cc(C)n3n2)cc1 | – | – | – | – | –
Cn1c(=O)oc2cc(S(=O)(=O)N3CCCC(C(=O)NC4CCCc5ccccc54)C3)ccc21 (stereo not given) | – | – | 60.5 | – | –
COc1cc(CNCc2ccccn2)ccc1OCc1cccc(Cl)c1 | 83.4 | – | – | – | –
SMILES | CYP2C19 inhib | CYP2C19 activ | CYP2C9 inh | EphB4 ephrin blk | CYP2C9 activ
CC(=O)c1ccc(NC(=O)C2CCC(C)NC2=O)cc1 (stereo not given) | – | – | – | – | –
CC(O)CNC(=O)c1ccc(-c2nn(C)c(=O)c3ccccc23)cc1 (stereo not given) | – | – | – | – | –
O=C(NN1C(=O)/C(=C/c2cccnc2)SC1=S)C(c1ccccc1)c1ccccc1 | – | – | 82.1 | – | –
O=C(/C=C\NCC(=O)c1ccccc1)c1ccc(F)cc1 | 56.4 | – | – | – | –
CS(=O)(=O)N(CC(=O)NCc1cccnc1)Cc1ccc(Cl)cc1 | 97.0 | – | 53.7 | – | –
CS(=O)(=O)NCCSCc1c(Cl)cccc1Cl | – | – | 63 | – | –
Clc1ccc(CON/C=N/c2ncnc3sccc23)cc1 | – | – | – | – | –

Compound activity deposited in PubChem by several laboratories.
